The campaign covered roughly 1,400 compounds. About 1,000 (71%) were called active. Inconclusive results (about 12%) are left out. Calls come from the whole dose curve; as a rule, active = well fitted inhibition curve with a large enough effect; inconclusive = small, poorly fitted or top-dose-only effect; inactive = no such curve, though single readings can be large or run the other way. The set was probably picked from earlier hits. Not all results are given here. The source holds several records for some structures; these can differ, active in one and inactive in another.
Experiment: Nrf2 qHTS screen for inhibitors: Nrf2 A549 ARE-Fluc Confirmation Assay for Hit Validation; note: nearly all actives have a fitted effect of over 65% in size
Conditions: A549 ARE-firefly luciferase reporter, luminescence; series mostly up to 46.1 µM
Text: Nrf2 is a transcription factor that maintains cellular redox homoestasis and protects cells from xenobiotics. Nrf2 binds to the antioxidant response element (ARE) to induce gene expression of a broad spectrum of genes that encode for antioxidants. […] Finding a small molecule that act as an inhibitor of Nrf2 function would represent a novel therapeutic target that could lead to improvement in survival of patients undergoing chemo- and/or radio- therapy.
In collaboration with the Biswal laboratory, a cell based, luminescence assay (BugLite) was developed to detect the Nrf2 activity using the A549 ARE_Fluc cells (AID 493153). This assay was coupled with a fluorescence based (CellTiter Fluor) cytotoxicity assay to identify and exclude toxic compounds. This coupled assay was used to evaluate selected compounds for hit validation. The data herein is the result of the BugLite assay where decrease in luminescence signal = inhibition of Nrf2 activation. Inhibition is the desired outcome for this assay.
NIH Chemical Genomics Center [NCGC]
NIH Molecular Libraries Probe Centers Network [MLPCN]
Assay Submitter (PI): Shyam Biswal, Johns Hopkins University
[1] Shibata T., et al., Genetic alteration of Keap1 confers constitutive Nrf2 activation and resistance to chemotherapy in gallbladder cancer. Gastroenterology, 2008.
[2] Sjoblom T., et al., The consensus coding sequences of human breast and colorectal cancers. Science, 2006.
Five uL of cell suspension was dispensed into 1536-well white TC-treated plate using the Kalypsys dispenser to achieve a density of 5000 cells/well in all columns except column 1. The plates were incubated at 37deg C at 5% CO2 for 2 hours before 23 nL of compounds were added with the Kalypsys pin tool equipped with a 1,536-pin array. The control compounds Budesonide and Staurosporine were added at a concentration of 2mM. Budesonide was also added as a 1:10 titration, starting at 200uM, to achieve the dose-response control signal. The plates were incubated for 18-24 hour at 37deg C, 5% CO2 followed by a 5ul addition of 5% FBS OPTI-MEM growing media in column 1 as negative control. One microliter of 5x CellTiter Fluor (Promega) was added to each well and the assay plates were incubated at 37deg C, 5% CO2 for 30 minutes. The fluorescence signal was read using the PerkinElmer ViewLux plate reader (Ex = 405 nm /Em = 525 nm) for a 3 second exposure. After the signal was taken, 3 uL of 3x BugLite was dispensed into all wells. The plates were then incubated at room temperature for 15 minutes. A second ViewLux read (40 sec exposure) was performed to detect the luminescence signal. Cytotoxicity was assessed through the first fluorescent read while biochemical activity against Nrf2 was measured in the luminescent read. The data was normalized to the positive and negative controls.
In the case of `O=C1C=C(c2ccnc3cc(Cl)ccc23)C[C@@H](c2ccc3c(c2)OCO3)C1`, the Potency is reported as 7.31 µM (active).
For `CC(=O)N1CCCc2cc(S(=O)(=O)N3CCCC(C(=O)N4CCN(c5cccc(Cl)c5)CC4)C3)ccc21` (stereo unspecified), the Potency was 7.31 µM (active).
In the case of `Cc1ccc(S(=O)(=O)N2CCN(c3ncnc4ccccc34)CC2)cc1`, the Potency is reported as 7.31 µM (active).
With `COc1ccc(CC(=O)Nc2nc(-c3ccc(F)c(F)c3)cs2)cc1OC` the Potency was 5.8 µM (active).
For `COc1cccc(-c2nnc(NC(=O)c3ccc(S(=O)(=O)N(CC(C)C)CC(C)C)cc3)o2)c1`, the Potency was 2.59 µM (active).
For `OCCCNc1nccc(-c2cc(Nc3cccc(Cl)c3)ncn2)n1`, the Potency was 1.46 µM (active).
For `C[n+]1ccc(/C=C/c2c[nH]c3ccccc23)cc1`, the Potency was 1.46 µM (active).
For `CC1(C)O[C@@H]2CC3C4C[C@H](F)C5=CC(=O)C=CC5(C)C4C(O)CC3(C)[C@]2(C(=O)CO)O1` (stereo partly specified), the Potency was 0.0082 µM (active).
With `O=c1[nH]c(SCc2cccc(F)c2)nc2ccccc12` the Potency was “inactive”.
In the case of `CC(=O)N1c2ccc(S(=O)(=O)N3CCCC(C(=O)NCc4ccc(Cl)cc4)C3)cc2CC1C` (stereo unspecified), the Potency is reported as 7.31 µM (active).
For `Cn1nccc1C(=O)NC1CCCc2c1cnn2-c1ccc(F)cc1F` (stereo unspecified), the Potency was 2.59 µM (active).
With `CC(=O)N1c2ccc(S(=O)(=O)N3CCCC(C(=O)Nc4cccc(Cl)c4)C3)cc2CC1C` (stereo unspecified) the Potency was 11.6 µM (active).
For `CCOC(=O)c1cnc(-n2nc(C)cc2C)nc1NNc1cc(C)nc(-c2ccccc2)n1`, the Potency was 5.17 µM (active).
With `CCCCCCCCn1c2c(c(=N)c3c1CCC3)CCCC2` the Potency was 6.51 µM (active).
In the case of `Cc1c(Cl)cccc1NC(=O)Cn1cc(C(=O)c2cccs2)c2ccccc21`, the Potency is reported as 5.8 µM (active).
In the case of `CCC(C)(C)c1ccc(Oc2ccc(NC(=O)COC(=O)C3=COCCO3)cc2)cc1`, the Potency is reported as 10.3 µM (active).
For `Cc1ccc(S(=O)(=O)N2C[C@@H]3CCCC[C@@H]3[C@@H](C)[C@H]2c2cn(Cc3ccccc3)c3ccc(F)cc23)cc1`, the Potency was 5.17 µM (active).
In the case of `CN(Cc1cccnc1)C(=O)c1cc(COc2ccc3ncccc3c2)on1`, the Potency is reported as 5.8 µM (active).
For `Cc1ccc(NS(=O)(=O)c2cccs2)cc1S(=O)(=O)N1CCCCCC1`, the Potency was “inactive”.
In the case of `c1ccc(C(=NNc2nc3ccccc3s2)c2ccccn2)cc1`, the Potency is reported as 11.6 µM (active).
In the case of `CC(C)(C)n1ncc2c(=O)n(Cc3ccc(C(=O)c4ccccc4)cc3)cnc21`, the Potency is reported as 1.3 µM (active).
With `CC(C)(C)c1ccc(Oc2ccc(N)cc2)cc1` the Potency was 5.17 µM (active).
With `CCC(C)N1C(=O)S/C(=C/c2ccc(Sc3nc4ccccc4[nH]3)o2)C1=O` (stereo unspecified) the Potency was 20.6 µM (active).
With `O=C(CC(O)(C(F)(F)F)C(F)(F)F)Nc1ccc(Cl)c(Cl)c1` the Potency was 2.59 µM (active).
For `CCCOc1ccc(Cc2c(Cl)nc(SC)nc2NC)cc1`, the Potency was 6.51 µM (active).
With `Brc1c(CSc2nncc3ccccc23)nc2ccccn12` the Potency was 6.51 µM (active).
With `CCCN(c1ccc(C(C)C)cc1)S(=O)(=O)c1c(C)[nH]c(=O)[nH]c1=O` the Potency was “inactive”.
In the case of `CCCCNc1nc2c(c(=O)n(C)c(=O)n2C)n1Cc1cccc(OC)c1`, the Potency is reported as 9.2 µM (active).
In the case of `O=C(CCC(=O)N1CCN(S(=O)(=O)c2ccc(Cl)cc2)CC1)NCc1cccc(C(F)(F)F)c1`, the Potency is reported as 8.2 µM (active).
For `COCCn1c(SCC(=O)Nc2ccccc2F)nc2c(c1=O)SCC2`, the Potency was “inactive”.
With `CC(=NNC(=S)N1CCCCCC1)c1ccccn1` the Potency was 2.59 µM (active).
In the case of `Cc1oc2c(F)c(F)c(F)c(F)c2c1S(=O)(=O)Nc1cccc(C(F)(F)F)c1`, the Potency is reported as 14.6 µM (active).
In the case of `Cc1cccc(N2CCN(C(=O)CCS(=O)(=O)c3ccc4c(c3)NC(=O)C(C)S4)CC2)c1C` (stereo unspecified), the Potency is reported as 18.4 µM (active).
For `Cc1ccc(NC(=O)C2CC(=O)N(c3ccc4c(c3)OCCO4)C2)cc1S(=O)(=O)N1CCCCCC1` (stereo unspecified), the Potency was 20.6 µM (active).
With `O=C(CN1C(=O)c2ccccc2S1(=O)=O)N1CCc2ccccc21` the Potency was 3.66 µM (active).
For `CC(C)Cn1c(N)c(C(=O)COC(=O)CN2C(=O)C3CC=CCC3C2=O)c(=O)n(C)c1=O` (stereo unspecified), the Potency was 5.8 µM (active).
In the case of `Cc1csc[n+]1CCC1CCCCC1`, the Potency is reported as 9.2 µM (active).
With `COc1ccc(CCNC(=O)c2ccc(CS(=O)(=O)c3ccc(Br)cc3)o2)cc1OC` the Potency was 14.6 µM (active).
In the case of `CC(=O)Nc1ccc(Nc2c3ccccc3nc3ccccc23)cc1`, the Potency is reported as 1.64 µM (active).
With `CCNS(=O)(=O)c1ccc(CCC(=O)N2CCN(c3cc(Cl)ccc3C)CC2)cc1` the Potency was 23.1 µM (active).
With `CC1(C)CC(N2CCN(C(c3ccccc3)c3ccccc3)CC2)=CC(=[N+]2CCCCC2)C1` the Potency was 4.61 µM (active).
For `COc1ccc(CCNc2cc(N3CCN(C(=O)c4ccccc4OC)CC3)ccc2[N+](=O)[O-])cc1OC`, the Potency was 4.11 µM (active).
With `O/N=C(\C[n+]1ccccc1)c1ccc(Br)cc1` the Potency was 6.51 µM (active).
In the case of `O=C(CSc1nnc2c(n1)[nH]c1ccccc12)NC1CCCCC1`, the Potency is reported as 2.31 µM (active).
In the case of `COc1ccc(C(=O)C[n+]2ccc(N)c(C)c2C)cc1`, the Potency is reported as 6.51 µM (active).
With `O=C(Nc1ccncc1)c1c(F)cccc1F` the Potency was 10.3 µM (active).
In the case of `CCCOc1ccc(C(=O)Nc2ccc3oc(-c4cccc(Cl)c4Cl)nc3c2)cc1`, the Potency is reported as 16.4 µM (active).
For `O=C(Nc1ccc(Br)cn1)C1CCN(S(=O)(=O)c2cccs2)CC1`, the Potency was 5.8 µM (active).
With `COc1ccc(OC)c(Cc2cnc3nc(N)nc(N)c3c2C)c1` the Potency was 9.2 µM (active).
For `N#CC(C#N)=CN=c1ccn(Cc2ccc(Cl)cc2Cl)cc1`, the Potency was 4.11 µM (active).
In the case of `CC1CCN(S(=O)(=O)c2ccc(NC(=O)C3CC(=O)N(c4ccccc4)C3)cc2)CC1` (stereo unspecified), the Potency is reported as “inactive”.

From PubChem BioAssay AID720524 (National Center for Advancing Translational Sciences (NCATS), 2013)
Potency is the fitted concentration of half-maximal effect.
